# Source: PubChem
# Hits are enriched below; roughly 3.4% of the tested compounds scored in any of these assays.
# MITF inh: MITF inhibitors, primary screen, biochemical, AlphaScreen, human; AlphaScreen MITF homodimerization, bead proximity signal; Microphthalmia-associated transcription factor (Homo sapiens), O75030; hit rate 0.91% among 650,000; inhibition, % at 2.6 µM; in the data active = inhibition above about 50%;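 also: 0% = vehicle wells with protein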
# FBW7 activator: FBW7 E3 ligase activators, primary screen, biochemical, AlphaScreen, human | F-box/WD repeat-containing protein 7 (Homo sapiens), Q969H0 | AlphaScreen FBW7–phospho-cyclin E peptide binding, activator screen | normalized activity (activation), % at 26.1 µM | hit rate 0.13% among 650,000; in the data active = normalized activity above about 1.9%;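 also: purified mutant Fbw7 with reduced substrate affinity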
# GPR151 activ: activators of human GPR151, primary screen, cell-based, PathHunter beta-arrestin, luminescence; G-protein coupled receptor 151 (Homo sapiens), Q8TDV0; PathHunter beta-arrestin GPR151 cells; activation, % at 11.2 µM; hit rate 1% among 650,000; AID 1508602, 2020; in the data active = activation above about 4.9%;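 also: 0% = median of compound wells and 100% = cells with positive control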
# TEAD-YAP block: TEAD-YAP interaction inhibition, primary screen, TEAD-YAP interaction inhibitor project, luminescence, HEK-TIYL cells | AID 1259422, 2018 | inhibition, % at 9.12 µM | hit rate 1.4% among 640,000 | TEAD-Gal4/YAP UAS-luciferase luminescence; in the data active = inhibition above about 32%;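 also: 0% = median of test compound wells and 100% = reference inhibitor wells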
# GPR151 conf act: GPR151 activators, triplicate retest, confirmation, cell-based, PathHunter beta-arrestin, luminescence | shares compounds with GPR151 activ | GPR151 PathHunter beta-arrestin cells, 90 min; % of EA-reagent control over plate median | activation, % at 11.2 µM | 6,700 tested, under 10 active | AID 1508609, 2020;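 active = mean percent activation across replicates above the confirmation screen cutoff of 4.91%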
# GPR119 ag: GPR119 activators in beta-arrestin cells, counter-screen for GPR151 activator project, cell-based, PathHunter beta-arrestin, luminescence, triplicate; shares compounds with GPR151 activ; activation, % at 11.2 µM; 90 min; 0 = compound-well median, 100 = enzyme-acceptor control; hit rate 0.3% among 6,700;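 active = mean percent activation in the counterscreen above 29.09%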;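 also: counterscreen on off-target GPR119 to flag nonselective hits from the GPR151 activator screen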
# Target sequence (Q8TDV5 whole entry, looked up): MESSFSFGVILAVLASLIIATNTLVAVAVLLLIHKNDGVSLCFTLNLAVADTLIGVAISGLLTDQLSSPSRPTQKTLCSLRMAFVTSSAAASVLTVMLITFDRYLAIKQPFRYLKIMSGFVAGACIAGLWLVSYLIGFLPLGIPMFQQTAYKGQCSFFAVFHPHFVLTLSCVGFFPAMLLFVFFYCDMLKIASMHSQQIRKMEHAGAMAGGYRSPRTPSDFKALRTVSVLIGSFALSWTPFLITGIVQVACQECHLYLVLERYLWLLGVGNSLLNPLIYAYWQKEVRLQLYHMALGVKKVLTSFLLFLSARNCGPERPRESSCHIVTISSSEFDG
# Numbers without * were called inactive; / = not tested or not shown.
SMILES,MITF inh,FBW7 activator,GPR151 activ,TEAD-YAP block,GPR151 conf act,GPR119 ag
COc1ccc(-c2csc(NC(=O)c3ccc(S(=O)(=O)N4CCCC4)cc3)n2)c(OC)c1,6.3,0.2,5.5*,6.3,1.0,19.7
CCN1CCC(CCc2ccc(NC(=O)c3ccn[nH]3)cc2)C(C)C1 (configuration not stated),1.7,-0.2,0.2,24.4,/,/
O=C(c1cnsn1)N1CCOc2ccc(C(O)CCc3ccccc3)cc2C1 (configuration not stated),-2.6,-0.1,5.3*,-8.6,0.3,0.6
O=C(Nc1ccccc1-c1nc2ccccc2s1)c1cc([N+](=O)[O-])ccc1Cl,-5.3,0.0,-0.3,7.0,/,/
O=[N+]([O-])c1ccc(N2CCN(Cc3ccccc3[N+](=O)[O-])CC2)cc1,8.6,-0.6,1.2,27.3,/,/
COc1ccccc1N1CCN(S(=O)(=O)c2cc(C)sc2C)CC1,15.6,0.0,6.1*,5.3,0.6,1.2
COc1cc(OC)cc(C(=O)OCCN2C(=O)c3cccc4c(N5CCOCC5)ccc(c34)C2=O)c1,2.5,0.0,-0.5,-1.8,/,/
CC(CC(=O)Nc1ccc(F)cc1F)S(=O)(=O)c1ccc2c(c1)OCC(=O)N2 (configuration not stated),10.5,0.1,0.2,3.8,/,/
CCN(CC)S(=O)(=O)c1ccc(N/N=C/c2ccc(O)cc2)nc1,22.3,0.0,5.7*,1.8,0.5,3.4
CCN(CCNC(=O)c1cc(C)nn1-c1ccccc1)c1ccccc1,13.2,0.1,7.9*,-5.5,0.2,-7.6
O=C(NCCOc1ccccc1)c1cc(NCCN2CCOCC2)nc2ccccc12,-11.7,0.1,-0.8,-1.7,/,/
COc1ccc(CN(CC2CCCO2)C(=O)c2cc3ccccc3oc2=O)cc1OC (configuration not stated),3.6,-0.1,1.0,8.6,/,/
Cc1cncc2cccc(NC3CCN(C(=O)C(N)c4ccc(Cl)cc4)CC3)c12 (configuration not stated),13.7,-0.2,-0.5,-8.7,/,/
COc1cc(C(=O)Nc2cc(C(=O)N3CCN(c4ccccc4)CC3)ccc2N2CC3CC(C2)c2cccc(=O)n2C3)cc(OC)c1OC (configuration not stated),12.5,0.0,5.5*,5.8,-0.5,3.4
O=C(Cc1cn(-c2ccc(N3CCOCC3)nn2)c2ccccc12)NCCCN1CCCC1=O,-5.5,0.2,-1.1,-7.6,/,/
COc1ccc(COCC(O)CNCCOCCO)cc1OC (configuration not stated),4.7,0.2,0.0,-4.0,/,/
Cc1noc(C)c1-c1nc(NC2CC2)c2ncn(Cc3ccc(C(F)(F)F)cc3)c2n1,14.5,0.1,0.0,-6.3,/,/
COc1ccc(-c2nc(NC3CCN(Cc4ccccc4)CC3)c3ncn(C(C)C)c3n2)cn1,-0.5,0.3,-0.8,19.0,/,/
COc1ccc(-c2cc(-c3ccccc3)c(C#N)c(S(=O)Cc3ccccc3)n2)cc1 (configuration not stated),5.5,0.4,-0.8,3.4,/,/
OCCCNc1ncc(-c2ccc(Cl)cc2)cn1,0.1,0.1,5.8*,-4.5,-0.6,-1.3
O=C1N[C@@H](CO)C(=O)N2CCN(C(=O)OCc3ccccc3)C[C@H]12,0.2,0.1,0.0,0.9,/,/
COc1cccc(/C=N\NC(=O)c2cc(C(C)(C)C)[nH]n2)c1O,22.4,-0.6,5.8*,68.9*,0.8,3.7
Cc1cc(C(=O)NN2CCOCC2)c(C)o1,7.5,0.1,7.6*,3.4,0.5,7.4
NC(CCC(=O)NC(CS(=O)(=O)O)C(=O)NCC(=O)O)C(=O)O (configuration not stated),5.9,-0.2,0.3,11.9,/,/
CCN(CC)Cc1c(C(=O)N/N=C/c2cccc([N+](=O)[O-])c2)nnn1-c1nonc1N,-10.9,0.1,9.9*,-10.2,0.1,-0.7
SMILES,MITF inh,FBW7 activator,GPR151 activ,TEAD-YAP block,GPR151 conf act,GPR119 ag
COc1cc(NC(=O)c2ccccc2OC)c(C(=O)O)cc1OC,-21.9,0.1,6.7*,1.8,0.1,2.1
NNC(=O)c1ccc(CS(=O)(=O)c2ccccc2)o1,-3.7,-0.2,-0.1,-18.7,/,/
CCOC(=O)CNC(=O)N(Cc1ccccc1)Cc1ccccc1,-7.7,0.0,5.3*,-6.8,-0.4,-7.4
Cc1nc2ccccc2c2nc3ccccc3n12,-3.0,-0.1,0.6,-2.4,/,/
COc1ccccc1NC(=O)CSc1nnc(CCNC(=O)c2ccc(C)cc2)n1C,11.9,0.0,6.1*,-0.9,0.9,3.6
CCC(C)NC(=O)CSc1ncccc1C(=O)O (configuration not stated),6.8,0.1,5.1*,8.8,0.6,-3.4
CSc1ccc(/C=C(\C#N)c2ccccn2)cc1,10.1,0.2,-3.4,-7.0,/,/
Cc1ccc(-c2cnc(N3CCC4(CC3)OCCO4)nc2)cc1,2.8,0.2,-3.5,-49.2,/,/
CC(C)(C)C(=O)Nc1nnc(SCC(N)=O)s1,5.2,-0.2,5.2*,-7.5,-1.7,-1.6
CC(C)OC(=O)c1ccc(NC(=O)c2cc3cc(Br)ccc3oc2=O)cc1,10.8,0.0,0.1,-0.8,/,/
N#CCCN(Cc1cccnc1)C(=S)NC(=O)c1cccs1,6.0,0.5,5.6*,15.1,-1.5,-3.4
O=C(Nc1ccc2nsnc2c1)N1CCCCCC1,-9.0,-0.1,6.1*,-41.6,-0.5,-3.8
Cc1cnc(N2CCOCC2)nc1Nc1ccc(Oc2ccccc2)cc1,-3.5,0.1,6.6*,-16.7,-0.8,-0.6
CCN(CC)CCN1C(=O)c2ccccc2NC1c1ccc(Cl)cc1 (configuration not stated),0.9,0.0,7.6*,-0.8,1.1,18.2
O=C(/C=C/c1ccccc1)N1CCCc2ccccc21,3.2,0.0,2.0,-27.4,/,/
COC(=O)C1=C(O)/C(=C\c2cccc(Oc3ccccc3)c2)N=C1C,9.7,-0.1,1.6,9.5,/,/
NC(=O)C(=O)NCc1ccc(Cl)cc1,1.8,0.8,5.9*,-0.8,-0.5,-2.0
CC1=C(C(=O)Nc2cccc(C(F)(F)F)c2)C(c2cccs2)C2=C(CCCC2=O)N1 (configuration not stated),2.1,0.0,6.5*,1.3,0.5,8.1
CC(C)n1cnc2c(NCc3ccccc3)nc(-c3ccc(N4CCOCC4)nc3)nc21,3.2,0.1,-1.5,4.5,/,/
